Where a chain is given by its changes, count along the chain named.
Tests used:
Test in all cases: PBM; 200 nM protein, PBS
Details in all cases: dsDNA, one strand shown
[1] = biological target: HOXB4 (Homo sapiens, UniProt P17483 148-234)
[2] = biological target: HOXA4 (Homo sapiens, UniProt Q00056 201-287, W262R)
[3] = biological target: ALX4 (Homo sapiens, UniProt Q9H161 200-286)
[4] = biological target: PRRX1 (Homo sapiens, UniProt P54821 80-166, F113S)
[5] = biological target: ALX4 (Homo sapiens, UniProt Q9H161 200-286, Q225E)
Chain of ALX4 (Homo sapiens, UniProt Q9H161 200-286, Q225E) (Q9H161 200-286 Q225E): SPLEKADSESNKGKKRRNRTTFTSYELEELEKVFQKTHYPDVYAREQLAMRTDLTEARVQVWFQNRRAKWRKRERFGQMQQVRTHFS

[6] = biological target: HOXA4 (Homo sapiens, UniProt Q00056 201-287, R217L)
Chain of HOXA4 (Homo sapiens, UniProt Q00056 201-287, R217L) (Q00056 201-287 R217L): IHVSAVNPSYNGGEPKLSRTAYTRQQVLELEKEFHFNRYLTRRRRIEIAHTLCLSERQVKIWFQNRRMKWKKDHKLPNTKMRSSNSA

[7] = biological target: HOXB4 (Homo sapiens, UniProt P17483 148-234, V174I)
Chain of HOXB4 (Homo sapiens, UniProt P17483 148-234, V174I) (P17483 148-234 V174I): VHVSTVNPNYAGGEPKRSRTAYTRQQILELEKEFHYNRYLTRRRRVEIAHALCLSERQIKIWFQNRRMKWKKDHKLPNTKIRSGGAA

[8] = biological target: ALX3 (Homo sapiens, UniProt O95076 139-225, N203Q)
Chain of ALX3 (Homo sapiens, UniProt O95076 139-225, N203Q) (O95076 139-225 N203Q): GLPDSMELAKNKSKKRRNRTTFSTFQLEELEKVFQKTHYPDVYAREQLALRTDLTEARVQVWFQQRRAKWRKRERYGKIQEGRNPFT

[9] = biological target: HOXA4 (Homo sapiens, UniProt Q00056 201-287)
Chain of HOXA4 (Homo sapiens, UniProt Q00056 201-287) (Q00056 201-287): as the sequence (Q00056 201-287 R217L) above, with L17R counted along it

[10] = biological target: ALX3 (Homo sapiens, UniProt O95076 139-225)
Chain of ALX3 (Homo sapiens, UniProt O95076 139-225) (O95076 139-225): as the sequence (O95076 139-225 N203Q) above, with Q65N counted along it

[11] = biological target: ALX3 (Homo sapiens, UniProt O95076 139-225, L168Q)
Chain of ALX3 (Homo sapiens, UniProt O95076 139-225, L168Q) (O95076 139-225 L168Q): as the sequence (O95076 139-225 N203Q) above, with L30Q, Q65N counted along it

[12] = biological target: ALX3 (Homo sapiens, UniProt O95076 139-225, L168V)
Chain of ALX3 (Homo sapiens, UniProt O95076 139-225, L168V) (O95076 139-225 L168V): as the sequence (O95076 139-225 N203Q) above, with L30V, Q65N counted along it

[13] = biological target: HOXA4 (Homo sapiens, UniProt Q00056 201-287, W262F)
Chain of HOXA4 (Homo sapiens, UniProt Q00056 201-287, W262F) (Q00056 201-287 W262F): as the sequence (Q00056 201-287 R217L) above, with L17R, W62F counted along it

[14] = biological target: ALX3 (Homo sapiens, UniProt O95076 139-225, N203S)
Chain of ALX3 (Homo sapiens, UniProt O95076 139-225, N203S) (O95076 139-225 N203S): as the sequence (O95076 139-225 N203Q) above, with Q65S counted along it

[15] = biological target: PRRX1 (Homo sapiens, UniProt P54821 80-166)
Chain of PRRX1 (Homo sapiens, UniProt P54821 80-166) (P54821 80-166): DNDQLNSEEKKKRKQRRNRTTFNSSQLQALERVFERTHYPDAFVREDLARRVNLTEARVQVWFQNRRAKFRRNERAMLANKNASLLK

[16] = biological target: HOXA2 (Homo sapiens, UniProt O43364 129-215, R185T)
Chain of HOXA2 (Homo sapiens, UniProt O43364 129-215, R185T) (O43364 129-215 R185T): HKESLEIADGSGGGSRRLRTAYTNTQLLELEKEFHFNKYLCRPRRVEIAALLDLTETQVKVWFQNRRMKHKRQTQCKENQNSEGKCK

[17] = biological target: ALX1 (Homo sapiens, UniProt Q15699 118-204, L144V)
Chain of ALX1 (Homo sapiens, UniProt Q15699 118-204, L144V) (Q15699 118-204 L144V): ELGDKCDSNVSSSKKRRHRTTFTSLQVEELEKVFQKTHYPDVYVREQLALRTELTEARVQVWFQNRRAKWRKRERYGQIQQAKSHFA

[18] = biological target: HOXA2 (Homo sapiens, UniProt O43364 129-215, R185K)
Chain of HOXA2 (Homo sapiens, UniProt O43364 129-215, R185K) (O43364 129-215 R185K): as the sequence (O43364 129-215 R185T) above, with T57K counted along it

[19] = biological target: ALX1 (Homo sapiens, UniProt Q15699 118-204, L144R)
Chain of ALX1 (Homo sapiens, UniProt Q15699 118-204, L144R) (Q15699 118-204 L144R): as the sequence (Q15699 118-204 L144V) above, with V27R counted along it

[20] = biological target: VAX1 (Homo sapiens, UniProt Q5SQQ9 86-172)
Chain of VAX1 (Homo sapiens, UniProt Q5SQQ9 86-172) (Q5SQQ9 86-172): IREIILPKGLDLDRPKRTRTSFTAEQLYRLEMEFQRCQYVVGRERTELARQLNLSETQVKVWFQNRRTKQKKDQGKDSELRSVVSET

[21] = biological target: VAX1 (Homo sapiens, UniProt Q5SQQ9 86-172, T142I)
Chain of VAX1 (Homo sapiens, UniProt Q5SQQ9 86-172, T142I) (Q5SQQ9 86-172 T142I): as the sequence (Q5SQQ9 86-172) above, with T57I counted along it

[22] = biological target: HOXA2 (Homo sapiens, UniProt O43364 129-215, Y150S)
Chain of HOXA2 (Homo sapiens, UniProt O43364 129-215, Y150S) (O43364 129-215 Y150S): as the sequence (O43364 129-215 R185T) above, with Y22S, T57R counted along it

[23] = biological target: ALX1 (Homo sapiens, UniProt Q15699 118-204)
Chain of ALX1 (Homo sapiens, UniProt Q15699 118-204) (Q15699 118-204): as the sequence (Q15699 118-204 L144V) above, with V27L counted along it

[24] = biological target: HOXA2 (Homo sapiens, UniProt O43364 129-215)
Chain of HOXA2 (Homo sapiens, UniProt O43364 129-215) (O43364 129-215): as the sequence (O43364 129-215 R185T) above, with T57R counted along it

[25] = biological target: VAX1 (Homo sapiens, UniProt Q5SQQ9 86-172, K157R)
Chain of VAX1 (Homo sapiens, UniProt Q5SQQ9 86-172, K157R) (Q5SQQ9 86-172 K157R): as the sequence (Q5SQQ9 86-172) above, with K72R counted along it

[26] = biological target: T1, PAX4 (Homo sapiens, UniProt O43316 9-242, R200K)
T1 sequence: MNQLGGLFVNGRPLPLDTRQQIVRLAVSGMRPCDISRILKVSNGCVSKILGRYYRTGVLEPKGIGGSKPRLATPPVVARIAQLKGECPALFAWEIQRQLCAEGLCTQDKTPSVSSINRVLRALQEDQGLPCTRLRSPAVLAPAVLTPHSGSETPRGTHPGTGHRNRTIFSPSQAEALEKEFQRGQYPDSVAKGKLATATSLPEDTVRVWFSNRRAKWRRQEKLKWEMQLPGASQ

[27] = biological target: T2, PAX4 (Homo sapiens, UniProt O43316 9-242)
T2 sequence: T1 sequence with K192R

[28] = biological target: MSX2 (Homo sapiens, UniProt P35548 130-214, R199I)
Chain of MSX2 (Homo sapiens, UniProt P35548 130-214, R199I) (P35548 130-214 R199I): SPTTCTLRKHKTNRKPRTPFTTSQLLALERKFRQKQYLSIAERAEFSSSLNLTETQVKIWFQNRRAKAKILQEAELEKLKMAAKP

[29] = biological target: T3, PAX4 (Homo sapiens, UniProt O43316 9-242, R200Q)
T3 sequence: T1 sequence with K192Q

[30] = biological target: T4, PAX4 (Homo sapiens, UniProt O43316 9-242, F177V)
T4 sequence: T1 sequence with F169V, K192R

[31] = biological target: MSX2 (Homo sapiens, UniProt P35548 130-214)
Chain of MSX2 (Homo sapiens, UniProt P35548 130-214) (P35548 130-214): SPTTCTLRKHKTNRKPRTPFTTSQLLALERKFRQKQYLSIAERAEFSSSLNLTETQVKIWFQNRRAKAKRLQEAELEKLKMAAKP

[32] = biological target: T5, PAX4 (Homo sapiens, UniProt O43316 9-242, F177Y)
T5 sequence: T1 sequence with F169Y, K192R

[33] = biological target: MSX2 (Homo sapiens, UniProt P35548 130-214, F161Y)
Chain of MSX2 (Homo sapiens, UniProt P35548 130-214, F161Y) (P35548 130-214 F161Y): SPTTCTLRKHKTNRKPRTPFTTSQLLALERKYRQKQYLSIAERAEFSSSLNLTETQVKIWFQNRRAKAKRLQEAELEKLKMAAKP

[34] = biological target: T6, PAX4 (Homo sapiens, UniProt O43316 9-242, R227W)
T6 sequence: T1 sequence with K192R, R219W

Chain of HOXB4 (Homo sapiens, UniProt P17483 148-234) (P17483 148-234): as the sequence (P17483 148-234 V174I) above, with I27V counted along it
Chain of HOXA4 (Homo sapiens, UniProt Q00056 201-287, W262R) (Q00056 201-287 W262R): as the sequence (Q00056 201-287 R217L) above, with L17R, W62R counted along it
Chain of ALX4 (Homo sapiens, UniProt Q9H161 200-286) (Q9H161 200-286): as the sequence (Q9H161 200-286 Q225E) above, with E26Q counted along it
Chain of PRRX1 (Homo sapiens, UniProt P54821 80-166, F113S) (P54821 80-166 F113S): as the sequence (P54821 80-166) above, with F34S counted along it

**Q.** How did the binding signal [1] turn out when CCCTTGCG was run?
**A.** 7.39 upbm affinity estimate (log intensity, higher = more binding, comparable within an allelic series)

**Q.** And the binding signal [2]?
**A.** 9.76 upbm affinity estimate (log intensity, higher = more binding, comparable within an allelic series)

**Q.** What about the binding signal [3] of the same sequence?
**A.** 7.92 upbm affinity estimate (log intensity, higher = more binding, comparable within an allelic series)

**Q.** And the binding signal [4]?
**A.** 9.08 upbm affinity estimate (log intensity, higher = more binding, comparable within an allelic series)

**Q.** And the binding signal [5]?
**A.** 7.92 upbm affinity estimate (log intensity, higher = more binding, comparable within an allelic series)

**Q.** What about the binding signal [6] of the same sequence?
**A.** 9.77 upbm affinity estimate (log intensity, higher = more binding, comparable within an allelic series)

**Q.** And the binding signal [7]?
**A.** 7.32 upbm affinity estimate (log intensity, higher = more binding, comparable within an allelic series)

**Q.** And the binding signal [8]?
**A.** 7.69 upbm affinity estimate (log intensity, higher = more binding, comparable within an allelic series)

**Q.** And the binding signal [9]?
**A.** 9.61 upbm affinity estimate (log intensity, higher = more binding, comparable within an allelic series)

**Q.** And the binding signal [10]?
**A.** 7.65 upbm affinity estimate (log intensity, higher = more binding, comparable within an allelic series)

**Q.** And the binding signal [11]?
**A.** 7.59 upbm affinity estimate (log intensity, higher = more binding, comparable within an allelic series)

**Q.** And the binding signal [12]?
**A.** 7.6 upbm affinity estimate (log intensity, higher = more binding, comparable within an allelic series)

**Q.** And the binding signal [13]?
**A.** 9.81 upbm affinity estimate (log intensity, higher = more binding, comparable within an allelic series)

**Q.** And the binding signal [14]?
**A.** 7.67 upbm affinity estimate (log intensity, higher = more binding, comparable within an allelic series)

**Q.** What about the binding signal [15] of the same sequence?
**A.** 9.11 upbm affinity estimate (log intensity, higher = more binding, comparable within an allelic series)

**Q.** How did the binding signal [1] turn out when TTAATGAA was run?
**A.** 13 upbm affinity estimate (log intensity, higher = more binding, comparable within an allelic series)

**Q.** And the binding signal [2]?
**A.** 10.7 upbm affinity estimate (log intensity, higher = more binding, comparable within an allelic series)

**Q.** And the binding signal [16]?
**A.** 12 upbm affinity estimate (log intensity, higher = more binding, comparable within an allelic series)

**Q.** And the binding signal [6]?
**A.** 12.2 upbm affinity estimate (log intensity, higher = more binding, comparable within an allelic series)

**Q.** What about the binding signal [7] of the same sequence?
**A.** 13.7 upbm affinity estimate (log intensity, higher = more binding, comparable within an allelic series)

**Q.** And the binding signal [17]?
**A.** 11 upbm affinity estimate (log intensity, higher = more binding, comparable within an allelic series)

**Q.** And the binding signal [18]?
**A.** 12.9 upbm affinity estimate (log intensity, higher = more binding, comparable within an allelic series)

**Q.** What about the binding signal [19] of the same sequence?
**A.** 10.7 upbm affinity estimate (log intensity, higher = more binding, comparable within an allelic series)

**Q.** And the binding signal [9]?
**A.** 13.8 upbm affinity estimate (log intensity, higher = more binding, comparable within an allelic series)

**Q.** And the binding signal [20]?
**A.** 12.7 upbm affinity estimate (log intensity, higher = more binding, comparable within an allelic series)

**Q.** What about the binding signal [21] of the same sequence?
**A.** 12.4 upbm affinity estimate (log intensity, higher = more binding, comparable within an allelic series)

**Q.** And the binding signal [22]?
**A.** 10.8 upbm affinity estimate (log intensity, higher = more binding, comparable within an allelic series)

**Q.** And the binding signal [23]?
**A.** 11.5 upbm affinity estimate (log intensity, higher = more binding, comparable within an allelic series)

**Q.** What about the binding signal [13] of the same sequence?
**A.** 11.8 upbm affinity estimate (log intensity, higher = more binding, comparable within an allelic series)

**Q.** What about the binding signal [24] of the same sequence?
**A.** 12.1 upbm affinity estimate (log intensity, higher = more binding, comparable within an allelic series)

**Q.** What about the binding signal [25] of the same sequence?
**A.** 12.4 upbm affinity estimate (log intensity, higher = more binding, comparable within an allelic series)

**Q.** CGGGCTTC was tested. Which binding signal [1] did it give?
**A.** 7.22 upbm affinity estimate (log intensity, higher = more binding, comparable within an allelic series)

**Q.** What about the binding signal [2] of the same sequence?
**A.** 9.75 upbm affinity estimate (log intensity, higher = more binding, comparable within an allelic series)

**Q.** What about the binding signal [26] of the same sequence?
**A.** 9.13 upbm affinity estimate (log intensity, higher = more binding, comparable within an allelic series)

**Q.** What about the binding signal [27] of the same sequence?
**A.** 8.97 upbm affinity estimate (log intensity, higher = more binding, comparable within an allelic series)

**Q.** What about the binding signal [6] of the same sequence?
**A.** 9.66 upbm affinity estimate (log intensity, higher = more binding, comparable within an allelic series)

**Q.** And the binding signal [7]?
**A.** 7.19 upbm affinity estimate (log intensity, higher = more binding, comparable within an allelic series)

**Q.** What about the binding signal [28] of the same sequence?
**A.** 9.39 upbm affinity estimate (log intensity, higher = more binding, comparable within an allelic series)

**Q.** And the binding signal [29]?
**A.** 9.21 upbm affinity estimate (log intensity, higher = more binding, comparable within an allelic series)

**Q.** And the binding signal [30]?
**A.** 9.17 upbm affinity estimate (log intensity, higher = more binding, comparable within an allelic series)

**Q.** And the binding signal [9]?
**A.** 9.6 upbm affinity estimate (log intensity, higher = more binding, comparable within an allelic series)

**Q.** What about the binding signal [31] of the same sequence?
**A.** 9.32 upbm affinity estimate (log intensity, higher = more binding, comparable within an allelic series)

**Q.** And the binding signal [32]?
**A.** 9.09 upbm affinity estimate (log intensity, higher = more binding, comparable within an allelic series)

**Q.** What about the binding signal [33] of the same sequence?
**A.** 9.35 upbm affinity estimate (log intensity, higher = more binding, comparable within an allelic series)

**Q.** And the binding signal [34]?
**A.** 9.24 upbm affinity estimate (log intensity, higher = more binding, comparable within an allelic series)

**Q.** And the binding signal [13]?
**A.** 9.77 upbm affinity estimate (log intensity, higher = more binding, comparable within an allelic series)

Reference: paper PMC11006913
